# RXFP1 ag = RXFP1 (human) receptor agonism. Q9HBX9. HEK293T-RXFP1 cAMP TR-FRET, 30 min; response scale: percent of porcine relaxin response, buffer zero. Potency, µM (top dose mostly 57.5 µM), without a hit: top-dose activation, usual class: activators. 0.3% of 370,000 active. AID 2676; active means well fitted activation curve with a large enough effect; inconclusive means small, poorly fitted or top-dose-only effect; further: potency means the concentration at half of the fitted maximal effect; on the % scale 0 is the no-effect control and ±100 the full control effect; nearly all actives have a fitted effect of over 60% in size
# Target sequence (Q9HBX9 whole entry, looked up): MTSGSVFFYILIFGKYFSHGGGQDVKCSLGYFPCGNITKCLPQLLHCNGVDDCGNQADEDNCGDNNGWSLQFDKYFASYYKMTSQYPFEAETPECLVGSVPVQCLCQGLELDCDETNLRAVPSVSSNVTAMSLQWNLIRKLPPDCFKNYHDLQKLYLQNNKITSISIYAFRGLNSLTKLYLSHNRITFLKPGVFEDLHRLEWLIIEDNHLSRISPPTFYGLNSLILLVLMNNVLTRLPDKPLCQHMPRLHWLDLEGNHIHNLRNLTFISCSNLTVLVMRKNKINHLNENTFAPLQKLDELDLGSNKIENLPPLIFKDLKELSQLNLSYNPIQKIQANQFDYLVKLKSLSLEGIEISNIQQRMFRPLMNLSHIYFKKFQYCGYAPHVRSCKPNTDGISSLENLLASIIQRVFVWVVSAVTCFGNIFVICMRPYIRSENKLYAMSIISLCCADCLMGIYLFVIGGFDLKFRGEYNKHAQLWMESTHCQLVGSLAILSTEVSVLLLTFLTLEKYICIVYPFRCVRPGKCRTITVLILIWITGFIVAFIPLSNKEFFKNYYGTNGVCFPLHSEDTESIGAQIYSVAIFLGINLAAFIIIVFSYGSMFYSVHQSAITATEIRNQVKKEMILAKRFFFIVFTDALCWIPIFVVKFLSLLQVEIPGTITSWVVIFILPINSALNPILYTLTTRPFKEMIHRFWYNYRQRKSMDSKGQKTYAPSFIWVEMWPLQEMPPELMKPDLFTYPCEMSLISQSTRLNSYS
#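 HEK293T cells stably expressing RXFP1 were pretreated with the PDE4 inhibitor Ro 20174, exposed to compounds for 30 min at 37C, lysed, and cAMP was read by TR-FRET. Data normalized to buffer (basal) and 29 nM porcine relaxin (100%).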
# TSHR antagonist = antagonists of human thyroid stimulating hormone receptor. activity change, negative = inhibition, % at 11.5 µM. 0.2% of 330,000 active. P16473. TSHR-expressing cells, TSH-stimulated cAMP HTRF, 2 h; active compounds read low. AID 504810;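 active means activity change below a set negative limit, meaning inhibition stronger than a set level, cut at about -70% in these data; inconclusive means activity change between two set negative limits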; further: on the % scale 0 is the no-effect control and ±100 the full control effect
#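 Cell-based HTRF cAMP assay; TSHR cells + compound, TSH EC80 (4nM final), 2 h, 37 deg C. Lysis with anti-cAMP cryptate and cAMP-d2, 30 min RT, read 665/620 nm.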
# RXFP1 antag = RXFP1 (human) relaxin receptor antagonism; HEK293-RXFP1, relaxin-stimulated cAMP HTRF, 30 min; active compounds read low; activity change, negative = inhibition, % at 57.5 µM; 0.59% of 350,000 active; Q9HBX9;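 active means activity change of -60% or lower, but not beyond a set lower limit; inconclusive means change between -60% and -40%, or beyond the set limit; inactive means change above -40%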; further: on the % scale 0 is the no-effect control and ±100 the full control effect
# Akt phos inh = Akt phosphorylation inhibition. activity change, % for hits at 50 µM. 0.32% of 360,000 active. Neuro2A IGF-stimulated pAkt S473 HTRF, 20 min; active compounds read low; in the data active means activity change below about -80%; inconclusive means mostly about -51% to -80%; further: on the % scale 0 is the no-effect control and ±100 the full control effect
#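 Neuro2A cells (4,500/well, DMEM with 0.5% FBS) were treated with compound at a single 50 µM final concentration, stimulated with 6 nM IGF for 20 min at 37 °C, and lysed. Phospho-Akt Ser473 was read by HTRF as 665/615 ratio ×10^4.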
# gsp ag = gsp mutant agonism; gsp mutant cells, cAMP HTRF, 30 min; Potency, µM (doses to about 76.9 µM), for inactives: at the highest dose activation (cAMP increase), actives largely listed as activators; 0.13% of 340,000 active; AID 624287; active means well fitted activation curve with a large enough effect; inconclusive means small, poorly fitted or top-dose-only effect, or another doubt; inactive means no such curve, though single readings can be large or run the other way; cell line not stated here;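 further: phosphodiesterase inhibitor Ro 20-1724 added with compounds to block cAMP breakdown; potency means the concentration at half of the fitted maximal effect; nearly all actives have a fitted effect of over 60% in size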
#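 Cells in DMEM/10% FBS with G418 were pretreated with compounds in DMSO plus […] (300 uM stock) for 30 min at 37C. cAMP was measured by HTRF (cAMP-d2 plus anti-cAMP antibody-K) after 30 min at room temperature.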
# gsp antagonist = gsp mutant antagonism. gsp-mutant cells, cAMP HTRF, 30 min. Potency, µM (top dose mostly 76.9 µM), without a hit: at the highest dose activity change, negative = inhibition, actives largely listed as inhibitors. 0.4% of 340,000 active. AID 624288; calls by dose curve; cell line not stated here;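 further: intracellular cAMP measured with PDE inhibitor Ro 20-1724 present during compound exposure; potency means the concentration at half of the fitted maximal effect; on the % scale 0 is the no-effect control and ±100 the full control effect; nearly all actives have a fitted effect of over 65% in size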
#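 HTRF cAMP read-out (cAMP-d2 plus anti-cAMP antibody-K in lysis buffer, 30 min RT). Before lysis, cells are exposed to compounds with […] for 30 min at 37C in DPBS containing Ca/Mg, BSA and Tween 20.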
# Active calls of the source: *; i = inactive; ? = inconclusive; . = no result shown; ! = repeats disagree; [ ] = another dose, or the depositor's remark. A selection: hits, their analogues and other compounds. The true share with any hit is near 1.3%.
SMILES,RXFP1 ag,TSHR antagonist,RXFP1 antag,Akt phos inh,gsp ag,gsp antagonist
CCOC(=O)c1c(C)nc2sc3c(=O)n(-c4ccc(C(C)=O)cc4)cnc3c2c1-c1ccc(Cl)cc1,2.3%,16.3,-1.6,i,14.3%,6.2%
O=[N+]([O-])c1cc(Br)c(O)c(/C=N/Nc2nnnn2-c2cccc3ccccc23)c1,1.4%,-74.5*,39.1,i,-52.1%,?
N#Cc1cccc(S(=O)(=O)N2CCN(c3ccnc4cc(Cl)ccc34)CC2)c1,-3.1%,-4.6,-3.1,i,-32.3%,25.1µM*
N#Cc1nc(-c2ccccc2F)oc1NC1CCCCC1,4.5%,-24.8,-60.1*,i,8.1%,-15.8%
CC(NC(=O)C1CCC1)c1ccc2c(c1)OCO2 (stereo unspecified),0.3%,12.8,6.2,i,33.0%,1.6%
Cc1c(CCC(=O)O)c(=O)oc2c(C)c3occ(-c4ccc(Cl)cc4)c3cc12,1.6%,-9.5,2.9,i,10.9%[15.4 µM],31.6µM*
COc1ccc(CCNC(=O)Cc2c(C)c3cc4c(C(C)(C)C)coc4c(C)c3oc2=O)cc1,0.0%,.,-6.6,.,.,.
O=S(=O)(Nc1cccc(-c2ccc(N3CCCCCC3)nn2)c1)c1cccc(F)c1,2.3%,-19.0,11.3,.,6.0%,?
O=C(CCCCCn1c(=S)[nH]c2ccc(N3CCOCC3)cc2c1=O)NCc1ccccc1Cl,?,0.2,-103.9*,i,-0.8%[15.4 µM],?
Nc1c(I)cc(I)c(C(=O)N(CCC(=O)O)c2ccccc2)c1I,.,.,-19.3,.,.,.
Cc1cccc(N2CCN(C(=O)c3nn(C)c4c3CS(=O)(=O)c3ccccc3-4)CC2C)c1 (stereo unspecified),-3.5%,-10.1,14.0,i,8.7%,35.5µM*
COc1cccc(-c2ccc3nnc(SCC(=O)N4CCOCC4)n3n2)c1,5.3%,5.0,-15.5,i,20.6%,-0.9%
O=C(CSc1nnc(-c2ccccn2)n1Cc1ccco1)c1ccccc1,0.1%,5.3,-16.2,i,23.8%,-2.6%
S=C(Nc1cccnc1)Nc1cccc2cnccc12,4.4%,9.9,-2.2,i,3.0%[15.4 µM],4.4%
CCN(CC)S(=O)(=O)c1cccc(NC(=O)Nc2cccc(C(F)(F)F)c2)c1,-1.1%,-74.2*,-15.5,i,-33.4%,31.6µM*
COc1ccc(C(=O)Nc2cccc(-c3nnc(-c4ccco4)o3)c2)cc1,0.2%,-19.0,-33.6,i,-2.0%,?
CCOc1cc(C(=O)NCCc2sc(-c3ccc(F)cc3)nc2C)cc(OCC)c1OCC,-1.3%,.,-15.9,.,.,.
CC(=O)c1ccc(S(=O)(=O)Nc2cccc(-c3ccc(N4CCCCC4)nn3)c2)cc1,-1.7%,.,-16.7,.,.,.
CN1CCN(c2ccc(NC(=O)COc3ccccc3[N+](=O)[O-])cc2)CC1,-0.4%,15.1,-3.0,i,-1.2%[15.4 µM],.
CCN(C(=O)COC(=O)c1ccc(=O)n(Cc2ccccc2)n1)C1CCCCC1,1.7%,9.3,-16.8,i,29.4%,7.7%
Cc1cc(NCCCn2ccnc2)n2nc(-c3ccc(F)cc3)cc2n1,1.6%,0.4,-11.7,i,23.3%,-4.0%
CCCc1ccc2oc(C(=O)NCCN3CCCC(O)C3)c(C)c2c1 (stereo unspecified),0.3%,21.7,-10.7,i,6.3%,-12.5%
COc1ccc(OCc2cc(C(=O)N3CCCCCCC3)no2)c(Cl)c1,-1.3%,-7.6,-12.7,i,?,-9.8%
CCC(=O)NC(Nc1sc2c(c1C(=O)OC)CCC2)C(Cl)(Cl)Cl (stereo unspecified),-0.8%,-72.0*,.,i,1.4%,-36.1%
Cc1cccc(NC(=O)CSCC(=O)N2CCN(Cc3ccc4c(c3)OCO4)CC2)c1,1.4%,9.3,-10.0,i,-1.5%[15.4 µM],-6.6%
SMILES,RXFP1 ag,TSHR antagonist,RXFP1 antag,Akt phos inh,gsp ag,gsp antagonist
Cc1nc2n(c(=O)c1CCN1CCC(c3noc4cc(F)ccc34)CC1)CCC[C@H]2O,.,.,-9.1,.,.,.
COc1ccc(-c2cc(C(F)(F)F)nc(N)n2)cc1,-1.3%,-8.7,-60.6*,i,-54.2%[15.4 µM],-7.0%
COc1ccc(CCNc2ncnc3[nH]ncc23)cc1OC,0.6%,-17.9,-16.7,i,0.4%[15.4 µM],0.5%
Cc1cccc(N2CCN(C(=O)CCS(=O)(=O)c3ccc4c(c3)NC(=O)CO4)CC2)c1C,-1.1%,-12.4,3.4,i,-20.7%,31.6µM*
C=C1/C(=C\C=C2/CCC[C@]3(C)[C@@H]([C@H](C)CCCC(C)(C)O)CC[C@@H]23)C[C@@H](O)C[C@@H]1O,0.6%,-25.0,.,.,.,.
CCOc1cccc(CC(=O)NCc2ccc3c(c2)CCN3C(C)=O)c1OCC,2.1%,.,-12.2,.,.,.
Cc1cc(C)c(C(=O)N2CCCC(N3CCN(c4cccc(C(F)(F)F)c4)CC3)C2)o1 (stereo unspecified),1.5%,-8.2,-20.5,i,?,50.1µM*
O=C(CSc1nnc2c(Cl)cc(Cl)cn12)NC1CCS(=O)(=O)C1 (stereo unspecified),17.7%,21.5,4.5,i,10µM*,8.5%
Cc1ccccc1C(=O)N1CCC(C(=O)Nc2nc3ccc(F)cc3s2)CC1,2.0%,-9.9,-23.6,i,-1.0%,39.8µM*
COc1ccc(CCNC(=O)CCc2c(C)nc3cc(-c4ccccc4OC)nn3c2C)c(OC)c1,-0.8%,.,.,.,.,.
Cc1cc(S(=O)(=O)Nc2c(NC3CCCCC3)c3ccccc3oc2=O)ccc1F,2.4%,29.1,3.8,i,14.0%,?
Cc1c(Cl)cccc1N1CCn2c1nc1c2c(=O)n(CC(=O)O)c(=O)n1C,0.7%,.,.,.,.,.
COc1cc(OC)cc(-c2nnc(SCC(=O)N3CCCc4ccccc43)o2)c1,3.1%,-20.0,-4.9,-115.8%*,-16.8%,-1.2%[15.4 µM]
CCn1c(=S)sc2c(=O)n(CC(=O)Nc3cc(OC)ccc3OC)c(C)nc21,-4.3%,-0.8,1.1,i,1.6%,-3.9%
CCc1ccc(NC2=NCC(c3ccccc3)S2)cc1 (stereo unspecified),-1.2%,-13.4,-68.6*,i,-15.1%[15.4 µM],?
COc1ccc(CCNC2=C(Cl)C(=O)N(CCc3ccc(OC)c(OC)c3)C2=O)cc1OC,0.2%,-73.8*,-28.2,i,-4.5%,?
Cc1nc(SC2CCOC2=O)c2c(C)c(C)sc2n1 (stereo unspecified),?,6.3,-7.7,i,20µM*,0.5%
CC(=O)Oc1c(C)cc(Cl)cc1C(=O)Nc1ccc([N+](=O)[O-])cc1Cl,6.2%,-82.3*,-16.4,i,-26.4%,3.55µM*
CN1CCN([C@@H]2CS(=O)(=O)N[C@H]2COCc2ccccc2)CC1,.,.,.,i,.,.
CCOC(=O)Cn1cc2c(c1-c1ccc(Cl)cc1)c(=O)n(C)c(=O)n2C,13.5%,.,.,.,.,.
CCOC(=O)c1cccc(NC(=O)c2cnc3ccccc3n2)c1,-0.6%,-12.5,-17.6,-95.7%*,-13.3%,-25.5%
CCOCCn1ccc2c(OCC(=O)Nc3ccc(OC)c(OC)c3)cccc2c1=O,0.3%,-28.8,-9.2,i,-23.2%[15.4 µM],35.5µM*

# Assay outcomes deposited in PubChem BioAssay by National Center for Advancing Translational Sciences (NCATS).
